Data on 37 compounds can be found in paper PMC5540273 (PLoS ONE, 2017).

Molecules are shown by their SMILES.
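Further: KINOMEscan kinase panel screen.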

One test has as its system SIK2. As to conditions: concentration: 1 μM,replicates: in singlicate; n = 1.
Take `Cc1ccc(Nc2ccnc(Nc3ccc4c(c3)CS(=O)(=O)C4)n2)cc1O.Cl` [GW579362]: the “%Inh” value stood at 60%.
The same measure, in the same setting: the same measure for `Cl.Cl.NC[C@H](CC1CCCCC1)NC(=O)c1ccc(-c2ccnc3[nH]ccc23)s1` [GSK1581428]: 16%; for `Cc1n[nH]c2cc(Nc3ccnc(Nc4cccc(CN5CCOCC5)c4)n3)ccc12` [GW682569]: 33%.

A further test has as its system SIK. As to conditions: concentration: 1 μM,replicates: in singlicate; n = 1.
Turning to `COc1cccc(C2=C(Nc3cccc(Cl)c3)C(=O)NC2=O)c1` [SB-341556], the “%Inh” value worked out at 0%.
The same measure, in the same setting: for `CCn1c(-c2nonc2N)nc2cncc(CNC3CCNCC3)c21.Cl` [SB-747651] the value was 0%; for `Cn1ccc2ncnc(Oc3ccc(NC(=O)Nc4cncc(C(F)(F)F)c4)c(Cl)c3)c21`, 0%.
As for `CN(c1ccccc1CNc1nc(Nc2ccc3c(c2)CC(=O)N3)ncc1C(F)(F)F)S(C)(=O)=O`, the “%Inh” value turned out to be 16%.
The same measure, in the same setting: the same measure for `COc1cccc(CNC(=O)NC2CCN(c3ccnc(Nc4cc(OC)c(OC)c(OC)c4)n3)C2)c1` (stereo not shown) [GSK1379765]: 0%; for `COc1cc(Nc2nccc(N3CCC(NC(=O)c4cccc(C#N)c4)C3)n2)cc(OC)c1OC` (stereo not shown) [GSK1379751]: 0%; for `COc1cc2nccc(Nc3ccc(Oc4ccccc4)cc3)c2cc1OC.Cl` [GI261656]: 0%.
Still for that read-out and setting: for `O=C(Nc1cccc(C(F)(F)F)c1)c1cccc(Oc2ccc3nccn3n2)c1` the value was 0%.
On the same count and under the same terms, for `Nc1nccc(-c2ccc3c(N)n[nH]c3c2)n1` [GSK1034945] the value was 0%.
Take `C[C@@H](Oc1cc(-n2cnc3cc(-c4cnn(C)c4)ccc32)sc1C(N)=O)c1ccccc1Cl` [GSK580432]: the “%Inh” value amounted to 65%.
Still for that read-out and setting: for `CCNCC(Cc1ccccc1)NC(=O)c1cc(Br)c(-c2ccnc3[nH]ccc23)s1.Cl.Cl` (stereo not shown) [GSK1383280] the value was 0%; for `O=C(Nc1ccc(Oc2ccc3nc(NC(=O)C4CC4)cn3n2)c(F)c1)c1cccn(-c2ccccc2)c1=O`, 59%; for `N#Cc1cccc(C(=O)NC2CCN(c3ccnc(Nc4ccc(F)cc4)n3)C2)c1` (stereo not shown) [GSK1379708], 7%.
For `CSc1nccc(-c2c(-c3ccc(F)cc3)ncn2CCCN2CCOCC2)n1.Cl` [SB-217146], the “%Inh” value turned out to be 0%.
Same read-out and setting: for `COc1cccc(OC)c1C(=O)Nc1cccc(-c2nn3ccccc3c2-c2ccnc(Nc3cccc(F)c3)n2)c1` [GSK361065] the value was 25%; for `O=C(NOCC1CC1)c1cc(Br)c(F)c(F)c1Nc1ccc(I)cc1Cl`, 0%; for `Cc1ccc(CC(=O)N2CCc3cc(-c4cn(C)c5ncnc(N)c45)ccc32)cc1` [GSK2634758], 32%.
Still for that read-out and setting: the same measure for `CC(C)c1nc(-c2cccc(NS(=O)(=O)c3ccccc3)c2)c(-c2ccnc(Nc3ccc4c(c3)CN(C)CC4)n2)s1` [GSK1649598]: 99.6%; for `Cc1ccc(C(=O)Nc2ccc(Oc3ccc4nc(NC(=O)C5CC5)cn4c3)c(F)c2)c(=O)n1-c1ccccc1`: 94.9%; for `c1ccc(Oc2ccc(Nc3ccnc4ccc(-c5ccccn5)cc34)cc2)cc1` [GW407034]: 0%.
Still for that read-out and setting: for `O=C(Nc1n[nH]c2cc(-c3ccco3)ccc12)C1CC1` [SB-737447] the value was 0%; for `C[C@@H]1CNc2c(sc3ccc4nc(-c5ccc(O)cc5)ccc4c23)C(=O)N1`, 20%.
Turning to `CCn1c(-c2nonc2N)nc2cncc(Br)c21` [SB-738004], the “%Inh” value was 15%.
Same read-out and setting: the same measure for `CS(=O)c1ccc(-c2coc3ccc(-c4n[nH]c(=O)o4)cc23)cc1` (stereo not shown): 2%.
The same measure, in the same setting: for `CN1CCN(CCCNc2nccc(-c3c(-c4ccc(F)cc4)nn4cc(C(N)=O)ccc34)n2)CC1` [GW622475] the value was 7%.
For `CC(C(=O)NC1CCN(c2ccnc(Nc3ccc(F)cc3)n2)C1)c1ccc(Cl)cc1` (stereo not shown) [GSK1379713], the “%Inh” value is 0%.
For the compound `CC(=O)c1c(-c2ccncc2)[nH]c(-c2ccncc2)c1C` [GW493036], the “%Inh” value turned out to be 0%.
Still for that read-out and setting: the same measure for `CS(=O)(=O)c1cccc(CNc2nc(Nc3ccc4c(c3)[C@@H]3C[C@@H]4CNC3=O)ncc2C(F)(F)F)c1`: 45%.
Same read-out and setting: the same measure for `FC(F)(F)c1cc(Br)cc(Nc2nccc(-c3cnn4ncccc34)n2)c1` [GW810578]: 14%; for `CC(=O)Nc1ccc(-c2cc3ncnc(SCC(=O)O)c3s2)cc1`: 6%; for `NC(=O)Nc1sc(-c2ccc(F)cc2)cc1C(N)=O` [GW789449]: 21%.
On the same count and under the same terms, for `CN(c1cccc(CNc2nc(Nc3ccc4c(c3)CC(=O)N4)ncc2C(F)(F)F)c1)S(C)(=O)=O` the value was 25%.
On to `COC(=O)Nc1nc2cc(Oc3ccc(NC(=O)Nc4cc(C(F)(F)F)ccc4Cl)cc3)ccc2[nH]1.Cl` [GW697465], for which the “%Inh” value is on record as 0%.
Still for that read-out and setting: the same measure for `COc1ccc(Nc2nccc(N3CCC(NC(=O)c4cccc(C#N)c4)C3)n2)cc1` (stereo not shown) [GSK1379730]: 18%; for `Cc1ccc(Nc2ccnc(Nc3ccc4c(c3)CS(=O)(=O)C4)n2)cc1O.Cl` [GW579362]: 58%; for `Cl.Cl.NC[C@H](CC1CCCCC1)NC(=O)c1ccc(-c2ccnc3[nH]ccc23)s1` [GSK1581428]: 11%.
For the compound `Cc1n[nH]c2cc(Nc3ccnc(Nc4cccc(CN5CCOCC5)c4)n3)ccc12` [GW682569], the “%Inh” value is recorded as 46%.
